According to PMC12431657, “Discovery and mechanistic insights of dibenzoylmethane as a broad spectrum inhibitor of coronavirus” (PLOS Pathogens, 2025):
Where a name gives a salt, the structure may show the parent alone. Read-outs that look alike come from different tables or passages of the source. Screen size: about 3,300 compounds; about 95 (3%) showed an effect of 50% or more. The sample as a whole holds a higher share of strong results than the screen did.

Tested on: HCoV-229E
Set-up: species or system Huh-7; HTS, protection from HCoV-229E induced cell death, luminescent cell viability (CellCounting-Lite 2.0), inhibition rate
Conditions: 24 h post infection, 1 h compound pre-incubation, 10 µM, inhibitor

Row | SMILES | 229E Inhibition rate | 229E Inhibition rate (229E Inhibition rate, 24 h)
1 | Cc1ccccc1C(=O)O [o-Toluic acid] | 0% | –
2 | O=C(O)CNC(=O)c1ccccc1 [Hippuric acid] | 8.9% | –
3 | Cc1ccccc1C(=O)NCC(=O)O [2-(2-Methylbenzamido)acetic acid] | 54.8% | –
4 | CCOC(=O)/C=C/c1ccc(O)cc1 [p-Coumaric Acid Ethyl Ester] | 23% | –
5 | O=C1Cc2ccccc2N1 [Oxindole] | 15.9% | –
6 | O=C1C=CC[C@@H]2[C@H]3CCCN4CCC[C@@H](CN12)[C@@H]34 [Sophocarpine (monohydrate)] | – | 23.9%
7 | COc1ccc(C2COc3cc(O)ccc3C2)c(O)c1OC (stereo not shown) [Isomucronulatol] | 9.8% | –
8 | COc1ccc(C(=O)O)cc1 [p-Anisic acid] | 5.8% | –
9 | Oc1cc(O)c2c(c1)O[C@H](c1cc(O)c(O)c(O)c1)[C@H](O)C2 [(-)-Epigallocatechin] | 10.4% | –
10 | Oc1cc(O)c2c(c1)O[C@@H](c1cc(O)c(O)c(O)c1)[C@H](O)C2 [(-)-Gallocatechin] | 16.1% | –
11 | Oc1cc(O)c2c(c1)O[C@H](c1cc(O)c(O)c(O)c1)[C@@H](O)C2 [(+)-Gallocatechin] | 54.1% | –
12 | O=C(O)CC(O)(CC(=O)O)C(=O)O [Sodium citrate (dihydrate)] | – | 0%
13 | CC(C)C1=Cc2ccc3c(c2C(=O)C1=O)CCCC3(C)C [Miltirone] | 4.2% | –
14 | O=C(O)Cc1cccc(O)c1 [3-Hydroxyphenylacetic acid] | 11% | –
15 | C=C1C[C@@]2(O)O[C@@]3(C[C@H]2C(C)C)[C@@H](C)CC[C@@H]13 [Curcumol] | 11.7% | –
16 | C=C1C[C@]2(O)O[C@@]3(CC2=C(C)C)[C@@H](C)CC[C@@H]13 [Isocurcumenol] | 10.7% | –
17 | CC1=C[C@]2(O)O[C@@]3(CC2=C(C)C)[C@@H](C)CC[C@@H]13 [Curcumenol] | 64.3% | –
18 | O=C1CCCCC1=O [1,2-Cyclohexanedione] | 20.8% | –
19 | C=C(C)C1CC=C(C)C(O)C1 (mixture of isomers) [Carveol] | 14.5% | –
20 | C[C@H]1CC[C@@H]2N(C1)C[C@H]1[C@@H]3C[C@H]4[C@@H](CC(=O)[C@H]5C[C@@H](O[C@@H]6O[C@H](CO)[C@@H](O)[C@H](O)[C@H]6O)CC[C@@]54C)[C@@H]3CC[C@@H]1[C@]2(C)O [Edpetiline] | 11.7% | –
21 | O[C@@H]1[C@@H](O)[C@H](OC/C=C/c2ccccc2)O[C@H](CO[C@@H]2OC[C@H](O)[C@H](O)[C@H]2O)[C@H]1O [Rosavin] | 56.6% | –
22 | COc1ccc(C(C)=O)c(O[C@@H]2O[C@H](CO[C@@H]3OC[C@H](O)[C@H](O)[C@H]3O)[C@@H](O)[C@H](O)[C@H]2O)c1 [Apiopaeonoside] | 0% | –
23 | COC(=O)c1ccccc1O[C@@H]1O[C@H](CO[C@@H]2OC[C@@H](O)[C@H](O)[C@H]2O)[C@@H](O)[C@H](O)[C@H]1O [Gaultherin] | 45.9% | –

Row | SMILES | 229E Inhibition rate | 229E Inhibition rate (229E Inhibition rate, 24 h)
24 | O=C1NCN(c2ccccc2)C12CCN(CCCOc1ccc(F)cc1)CC2 [Spiramide] | 51.4% | –
25 | O=C1c2cccc(O)c2C(=O)c2c(O)cccc21 [Danthron] | 0% | –
26 | Cc1cc(O)c2c(c1)C(=O)c1cccc(O)c1C2=O [Chrysophanol] | 29.5% | –
27 | O=C(O)c1cc(O)c2c(c1)C(=O)c1cccc(O)c1C2=O [Rhein] | 55.2% | –
28 | C=C1C=CC(C(C)C)CC1 (stereo not drawn) [β-Phellandrene] | 51.8% | –
29 | CC(C)=CC[C@]12Oc3cc(O)c([C@H]4C=C(C)C[C@H](c5ccc(O)cc5O)[C@H]4C(=O)c4ccc(O)cc4O)c(O)c3C(=O)[C@@]1(O)Oc1cc(O)ccc12 [Sanggenon C] | 43.3% | –
30 | COC(=O)[C@H]1[C@H]2C[C@H]3c4[nH]c5ccccc5c4CCN3C[C@H]2CC[C@@H]1O [Rauwolscine (hydrochloride)] | 43.9% | –
31 | COC(=O)C1=CO[C@@H](C)[C@H]2CN3CC[C@]4(C(=O)Nc5ccccc54)[C@@H]3C[C@H]12 [Mitraphylline] | 5.5% | –
32 | COC(=O)C1=CO[C@@H](C)[C@H]2CN3CCc4c([nH]c5ccccc45)[C@@H]3C[C@H]12 [Ajmalicine] | 55.3% | –
33 | COC(=O)C1=CO[C@@H](C)[C@@H]2CN3CC[C@@]4(C(=O)Nc5ccccc54)[C@@H]3C[C@H]12 [Isopteropodine] | 13.3% | –
34 | COC(=O)[C@@H]1[C@H]2C[C@H]3c4[nH]c5ccccc5c4CCN3C[C@@H]2CC[C@@H]1O [Yohimbine] | – | 50.5%
35 | COC(=O)[C@@H]1[C@H]2C[C@H]3c4[nH]c5ccccc5c4CCN3C[C@@H]2CC[C@@H]1O [Yohimbine (Hydrochloride)] | – | 36%
36 | Cn1cnc2c(ncn2[C@@H]2O[C@H](CO)[C@@H](O)[C@H]2O)c1=N [1-Methyladenosine] | 12.1% | –
37 | N[C@@H](Cc1c[nH]c2ccc(O)cc12)C(=O)O [5-Hydroxytryptophan] | – | 13.7%
38 | C[N+]1(C)CCC[C@H]1C(=O)[O-] [Stachydrine hydrochloride] | – | 11.8%
39 | C[C@H]1CC[C@]2(NC1)O[C@H]1C[C@H]3[C@@H]4CC[C@H]5C[C@@H](O)CC[C@]5(C)[C@H]4CC[C@]3(C)[C@H]1[C@@H]2C [Tomatidine (hydrochloride)] | – | 28.3%
40 | C[C@@H]1CC[C@@]2(OC1)O[C@H]1C[C@H]3[C@@H]4CC[C@H]5C[C@@H](O)CC[C@]5(C)[C@H]4CC[C@]3(C)[C@H]1[C@@H]2C [Tigogenin] | 11% | –
41 | C[C@H]1CC[C@]2(NC1)O[C@H]1C[C@H]3[C@@H]4CC[C@H]5C[C@@H](O)CC[C@]5(C)[C@H]4CC[C@]3(C)[C@H]1[C@@H]2C [Tomatidine] | – | 55.9%
42 | COc1cc(-c2oc3cc(O)cc(O)c3c(=O)c2O)ccc1O [Isorhamnetin] | 7.4% | –
43 | COc1cc2c(cc1O)CC[N+](C)(C)[C@@H]2Cc1ccc(O)cc1 [Lotusine (hydroxide)] | 0% | –
44 | COc1cc(/C=C/C(=O)OC[C@H]2O[C@H](O[C@]3(CO)O[C@H](CO)[C@@H](O)[C@@H]3OC(=O)/C=C/c3cc(OC)c(OC)c(OC)c3)[C@H](O)[C@@H](O)[C@@H]2O)cc(OC)c1O [Tenuifoliside C] | 19.9% | –
45 | CC(C)=CC(=O)C[C@H](C)c1ccc(C)cc1 [ar-Turmerone] | 53% | –
46 | CC(=O)c1ccc(C)cc1 [4'-Methylacetophenone] | 8.7% | –

Row | SMILES | 229E Inhibition rate | 229E Inhibition rate (229E Inhibition rate, 24 h)
47 | Cc1ccc(C(=O)O)cc1 [p-Toluic acid] | 6.6% | –
48 | CC1=COC(=O)[C@H]2[C@@H]1CC[C@@H]2C [4aα,7α,7aα-Nepetalactone] | 8.3% | –
49 | CC(=O)CCc1ccc(O[C@@H]2O[C@H](CO)[C@@H](O)[C@H](O)[C@H]2O)cc1 [Raspberry ketone glucoside] | 19.3% | –
50 | C=C[C@H]1CN2CC[C@]3(C(=O)Nc4ccccc43)[C@@H]2C[C@@H]1/C(=C\OC)C(=O)OC [Corynoxeine] | 15.2% | –
51 | CC[C@]12CCCN3CCc4c(n(c5ccccc45)C(=O)C1)[C@@H]32 [Vinburnine] | 22.5% | –
52 | CCOC(=O)C1=C[C@]2(CC)CCCN3CCc4c(n1c1ccccc41)[C@@H]32 [Vinpocetine] | 50% | –
53 | CC[C@]12CCCN3CCc4c(n(c5ccccc45)[C@@](O)(C(=O)OC)C1)[C@@H]32 [Vincamine] | 16.6% | –
54 | C/C=C(/C)C(=O)O[C@H]1c2cc3c(c4c2[C@@]2(CO4)C(=O)C(OC)=C(OC)C=C2C[C@@H](C)[C@H]1C)OCO3 [Heteroclitin D] | 47.7% | –
55 | COc1cc2oc(=O)ccc2cc1CC=C(C)C [Suberosin] | 15.6% | –
56 | COC(=O)CC[C@@H](C)[C@H]1CC[C@H]2[C@@H]3[C@H](O)C[C@@H]4C[C@H](O)CC[C@]4(C)[C@H]3C[C@H](O)[C@]12C [Methyl cholate] | 54.9% | –
59 | COc1c(/C=C/C(=O)c2ccc(O)cc2)ccc(O)c1CC=C(C)C [Licochalcone C] | 5% | –
60 | CC(=O)NCC(=O)O [N-Acetylglycine] | 10.2% | –
61 | COc1c(CC=C(C)C)c(O)cc2oc(=O)c3c4ccc(O)cc4oc3c12 [Neoglycyrol] | 90.8% | –
62 | CC(C)=CCc1cc2c(cc1O)oc(=O)c1c3ccc(O)cc3oc21 [Psoralidin] | 43.7% | –
63 | COc1c(CC=C(C)C)c(O)cc2oc(=O)c(-c3ccc(O)cc3O)cc12 [Glycycoumarin] | 5.6% | –
64 | C[n+]1cccc(C(=O)[O-])c1 [Trigonelline (chloride)] | – | 13.3%
65 | C[C@@H]1C(=O)O[C@H]2C[C@@]34[C@H]5C[C@@H](C(C)(C)C)[C@]36[C@@H](OC(=O)[C@@H]6O)O[C@@]4(C(=O)O5)[C@]21O [Ginkgolide A] | 11.6% | –
66 | CC1=C2[C@@H](OC1=O)[C@H](O)[C@]13[C@H]4C[C@@H](C(C)(C)C)[C@]15[C@@H](OC(=O)[C@@H]5O)O[C@@]23C(=O)O4 [Ginkgolide K] | 62% | –
67 | C[C@@H]1C(=O)O[C@H]2[C@H](O)[C@@]34[C@H]5C[C@@H](C(C)(C)C)[C@]36[C@@H](OC(=O)[C@@H]6O)O[C@@]4(C(=O)O5)[C@@]12O [Ginkgolide B] | 25.6% | –
